Measurements taken from PubChem BioAssay (Tox21).
Records with an inconclusive call do not appear. Active and inactive are the calls of the source. Calls follow the shape of the dose curve; as a rule, active = well fitted cell-killing curve with a large enough effect in the repeat runs; inconclusive = weak or mixed curves, or effect the other way; inactive = flat fitted curve, though single readings scatter.

Test: qHTS RealTime-Glo MT Cell Viability Assay in HEK293 cells - 0 hour (AID 1224880); also: top concentration of the series differs between compounds; nearly all actives have a fitted effect of over 45% in size
Details: RealTime-Glo luminescence; series mostly up to 76.8 µM
From the text: U.S. Tox21 Program National Center for Advancing Translational Sciences [NCATS] NIH Chemical Genomics Center [NCGC] U.S. Environmental Protection Agency [EPA] National Institutes of Environmental Health Sciences [NIEHS] National Toxicology Program [NTP] U.S. Food and Drug Administration [FDA] Tox21 Assay Overview: Measure of cell viability is critical in the cell-base assay. Analysis of cell viability is necessary for the characterization of cell responses to cytotoxic drugs and environmental stress. A RealTime-Glo MT Cell Viability Assay to monitor cell viability in real time of continues cell culture during 40 hours of compound treatment was used to screen Tox21 10K library compounds in Hek293 cells. The RealTime-Glo MT Cell Viability Assay is a nonlytic, homogeneous, bioluminescent method to measure cell viability in real time using a simple, plate-based method. The assay involves adding NanoLuc luciferase and a cell-permeant prosubstrate to cells in culture. Viable cells reduce the proprietary prosubstrate to generate a substrate for NanoLuc luciferase. This substrate diffuses from cells into the surrounding culture medium, where it is rapidly used by the NanoLuc Enzyme to produce a luminescent signal. The signal correlates with the number of viable cells, making the assay well suited for cytotoxicity studies.
Tox21 Assay Protocol Summary: The mixture of Hek293 cell suspension and reagents were dispensed at 600cells/6 ul/well in 1536-well tissue culture treated black solid bottom plates using a Multidrop dispenser. After the assay plates were incubated at a 37 C/5% CO2 incubator for 5 hours, 23 nL of compounds dissolved in DMSO, positive and negative controls was transferred to the assay plate by a pintool work station. The plates were incubated at 37 C for 40 hours. The luminescence intensity were measured at 0h, 8h, 16h, 24h, 32h and 40h time points using ViewLux plate reader during compound treatment.

| SMILES | outcome |
| --- | --- |
| O=C(O)Cc1ccccc1 | inactive |
| O=[N+]([O-])c1cc([As](=O)(O)O)ccc1O | inactive |
| CN(C)CCC#N | inactive |
| Nc1ncc([N+](=O)[O-])s1 | inactive |
| CNC(=O)O/N=C/C(C)(C)S(C)(=O)=O | inactive |
| C/C=C/c1ccc2c(c1)OCO2 | inactive |
| OCC(O)CCl (stereo not given) | inactive |
| CNC(=O)O/N=C/C(C)(C)SC | inactive |
| FC(F)(F)c1ccc(Cl)cc1 | inactive |
| O=C(O)c1cc(Oc2ccc(C(F)(F)F)cc2Cl)ccc1[N+](=O)[O-] | inactive |
| Oc1ccc(Cl)cc1 | inactive |
| CCOP(=S)(OCC)Oc1cc(C)nc(C(C)C)n1 | inactive |
| COS(=O)(=O)OC | inactive |
| O=C/C=C/c1ccccc1 | inactive |
| [N-]=[N+]=CC(=O)OC[C@H](N)C(=O)O | inactive |
| Nc1nc(N)nc(NC2CC2)n1 | inactive |
| Cc1ccc(N=C=O)cc1N=C=O | inactive |
| Cl[C@H]1OCCO[C@@H]1Cl | inactive |
| CC(C)c1cccc(C(C)C)c1O | inactive |
| COP(=S)(OC)SCN1C(=O)c2ccccc2C1=O | inactive |

| SMILES | outcome |
| --- | --- |
| Nc1ccc([As](=O)(O)O)cc1 | inactive |
| Nc1ccc(N)cc1 | inactive |
| CNC(=O)O/N=C/C(C)(C)S(C)=O (stereo not given) | inactive |
| COc1nc(NC(C)C)nc(NC(C)C)n1 | inactive |
| N#Cc1cccc(C#N)c1 | inactive |
| C=CCN=C=S | inactive |
| Cc1cccc(C)c1N | inactive |
| CNC(=O)Oc1cccc2ccccc12 | inactive |
| CCOc1ccc(N)cc1 | inactive |
| COC(C)(C)CCCC(C)C/C=C/C(C)=C/C(=O)OC(C)C (stereo not given) | inactive |
| C[C@H]1C(=O)O[C@@H]2CCN3CC=C(COC(=O)[C@](C)(O)[C@]1(C)O)[C@H]23 | inactive |
| OCc1ccco1 | inactive |
| Cc1cc(Cl)ccc1OC(C)C(=O)O (stereo not given) | inactive |
| Clc1cnc(Oc2ccc(Oc3ncc(Cl)cc3Cl)cc2)c(Cl)c1 | inactive |
| ClCCOCCCl | inactive |
| CCOP(=S)(OCC)Oc1ccc([N+](=O)[O-])cc1 | inactive |
| CSc1nnc(C(C)(C)C)c(=O)n1N | inactive |
| O=C(O)COc1ccccc1 | inactive |
| C=CC(=O)OCC(CC)CCCC (stereo not given) | inactive |
| O=[N+]([O-])c1ccc(Cl)cc1 | inactive |
